Laboratory results: PubChem BioAssay (NCI)
Where “and” joins values, the source holds several entries; their conditions need not be identical. Equal values may be shown once. Compounds without any hit were thinned out: in the full panel of roughly 79,000, 15% have a hit. Cut-off read from the data, not from the text of the source: active = growth inhibition above about 70%; inactive = the rest.

Tests used:
[1] = NCI Yeast Anticancer Drug Screen. Data for the rad50 strain (AID 155);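 note: 0% = growth of vehicle-only cultures of the same strain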; conditions: S. cerevisiae rad50 strain growth inhibition; at 50.0 µM; stronger effect = higher value
How it was run: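 Relative growth inhibition (compound vs vehicle) was measured in yeast with a defined repair-gene alteration.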

[2] = NCI Yeast Anticancer Drug Screen. Data for the mec2-1 strain (AID 157); conditions: S. cerevisiae mec2-1 strain, at 50.0 µM, stronger effect = higher value
How it was run: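 Mutant yeast (mec2-1) grown with compound; growth inhibition relative to vehicle control reported.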

[3] = NCI Yeast Anticancer Drug Screen. Data for the sgs1 mgt1 strain (AID 161);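 note: 0% = growth of cultures given vehicle only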; conditions: S. cerevisiae sgs1 mgt1 strain, at 50.0 µM, stronger effect = higher value
How it was run: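 Percent growth inhibition was derived by comparing compound-exposed mutant yeast with vehicle-exposed cultures. The strain carries alterations in DNA damage repair.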

[4] = NCI Yeast Anticancer Drug Screen. Data for the cln2 rad14 strain (AID 165);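 note: 0% = growth equal to vehicle treated cultures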; conditions: S. cerevisiae cln2 rad14 strain, at 50.0 µM, stronger effect = higher value
How it was run: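 Readout is yeast growth inhibition versus vehicle-treated controls, using a strain with cln2 and rad14 alterations exposed to compound.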

[5] = NCI Yeast Anticancer Drug Screen. Data for the bub3 strain (AID 167); conditions: S. cerevisiae bub3 mutant strain, at 50.0 µM, stronger effect = higher value
How it was run: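 Screening used yeast with an engineered genetic alteration affecting cell cycle control. Compound-exposed cultures were compared with vehicle cultures, and reduced growth was taken as inhibition.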

[6] = NCI Yeast Anticancer Drug Screen. Data for the mlh1 rad18 strain (AID 175); conditions: S. cerevisiae mlh1 rad18 strain growth inhibition; at 50.0 µM; stronger effect = higher value
How it was run: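 Genetically defined yeast (DNA repair-deficient) exposed to compounds; growth inhibition determined relative to vehicle.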

Measured: growth inhibition

Nc1c(O)nc[nH]c1=O
inactive: [1] 3.5% and -8.25% | [2] -5.15% and -3.15% | [3] -9% and -8.55% | [4] -1.55% and -39.1% | [5] 4.8% and -10.2% | [6] -16.6% and -8.95%

CC1(C)Nc2ccccc2C(c2ccccc2)=NC1=O
inactive: [1] -2.7% and 4.8% | [2] -17.1% and -15.2% | [3] -7% and 0.85% | [4] -5.75% and -0.25% | [5] -4.7% and -4.6% | [6] 12.7% and 13.3%

CC(C)CCC(N)C(=O)O (stereo unspecified)
inactive: [1] -11.7% and 0.15% | [2] -14.9% and -0.55% | [3] -11.5% and -6% | [4] -42.5% and -15.7% | [5] -3.25% and 3.75% | [6] -22.6% and -2%

CCCSc1nc(COC(=O)NC)c(COC(=O)NC)n1C
inactive: [1] -5.1% and -10% | [2] -25.1% and 2% | [3] -5.8% and -9.1% | [4] -12% and 2.95% | [5] -5.1% and -2% | [6] -20.4% and 4.85%

CCC(=O)Oc1cc(C)ccc1C(C)(C)C
inactive: [1] 1.4% and -18.1% | [2] 0.8% and -19.4% | [3] 1.45% and -12% | [4] -3.7% and -1.5% | [5] -0.3% and -13.2% | [6] -3.6% and -5.85%

Cc1ccc(C)c(NC(=O)CC2Sc3ccccc3NC2=O)c1 (stereo unspecified)
inactive: [1] -0.4% and -7.3% | [2] -25.8% and -19.4% | [3] 8.4% and -28.5% | [4] 21.9% and 8.45% | [5] 26.3% and 10.3% | [6] -5.05% and -88%

O=C(O)CCCCCCCCCCCCC1C=CCC1 (stereo unspecified)
inactive: [1] -11.2% and -0.55% | [2] -31.5% and -17.9% | [3] 5.95% and -4.1% | [4] -4.4% and 9.45% | [5] -22.8% and -16.8% | [6] -11.2% and -6.05%

O=C(CC(=O)Nc1ccccc1)Nc1ccccc1
inactive: [1] -3.55% and 32.1% | [2] -21% and 0.2% | [3] -5.95% and 23.4% | [4] 8.5% and 5.5% | [5] -28.6% and -1.65% | [6] -5.55% and 20.8%

Cc1[nH]n(-c2ccc(S(=O)(=O)O)cc2)c(=O)c1N=Nc1ccccc1
inactive: [1] -0.4% and -2.2% | [2] 6.55% and -21.9% | [3] -10% and 2.1% | [4] 0.95% and 8.8% | [5] 10.8% and 4.1% | [6] -0.6% and 15.1%

N#Cc1c(-c2ccccc2)cc(-c2ccccc2)n(C2OC(CO)C(O)C(O)C2O)c1=O (stereo unspecified)
inactive: [1] -14.6% and -8.2% | [2] -2.85% and -9.1% | [3] 4.85% and -5.85% | [4] 1.2% and 12.4% | [5] 5.65% and 8.3% | [6] -7.95% and -10.8%

CCCCCCCCCCCCc1ccccc1
inactive: [1] 2.15% and 17.9% | [2] 4.1% and 11.4% | [3] -4.15% and 2.6% | [4] 5.25% and -55.8% | [5] 18.2% and -19.8% | [6] 16.1% and -0.6%

OCC(O)C1OC(Oc2ccccc2)C(O)C(O)C1O (stereo unspecified)
inactive: [1] 2.5% and 35.6% | [2] 32.9% and -1.85% | [3] -6.75% and 4.1% | [4] -3% and -28.4% | [5] 31.3% and 7.35% | [6] 24% and 17.4%

COc1ccc2c(c1OC)CN(C)CCc1cc3c(cc1C(=O)C2)OCO3
inactive: [1] -5.15% and -35.8% | [2] 15.7% and -17.1% | [3] -0.5% and -14.6% | [4] 49.6% and 11.8% | [5] 7.7% and -18.5% | [6] -29.9% and -8.35%

O=CNc1ccc(C(F)(F)F)cc1
inactive: [1] -16.9% and 16.4% | [2] -6.85% and -3.6% | [3] -3.3% and 6.35% | [4] -10.9% and 14.7% | [5] -8.8% and 25.4% | [6] 5.3% and 10.9%

NC(Cc1cnc[nH]1)C(=O)O (stereo unspecified)
inactive: [1] -15.4% and 3.95% | [2] -27.9% and 0.2% | [3] 2.35% and 16.4% | [4] -0.05% and 3.55% | [5] -4.35% and 3.9% | [6] -20.9% and -3.1%

CC(C)=CCCC(C)C1CCC2(C)C3=C(CCC12C)C1(C)CCC(O)C(C)(C)C1CC3 (stereo unspecified)
inactive: [1] 32.6% and 9.75% | [2] 16.4% and 2.65% | [3] 27.6% and 20.9% | [4] 25.9% and -0.25% | [5] 7.8% and 15.2% | [6] 23.9% and 29.6%

CN(/N=C/c1ccccc1)C(=N)N
inactive: [1] -3.6% and 5.4% | [2] -5.4% and 4.15% | [3] -10.2% and 13.2% | [4] -40.6% and 11.2% | [5] -12.8% and -5.6% | [6] -2.3% and 2.05%

COC1OC(COC(=O)c2ccc([N+](=O)[O-])cc2)C2OC12 (stereo unspecified)
inactive: [1] 7.6% and -6.95% | [2] -7.95% and -1% | [3] 8.7% and 1.4% | [4] 17.2% and 28.4% | [5] 27.2% and -2.85% | [6] 7.95% and 8.15%

NCC(O)c1ccc(O)c(O)c1 (stereo unspecified)
inactive: [1] 38.8% and 19.4% | [2] 39.9% and -5.9% | [3] 30.9% and -7.2% | [4] 19% and -32.3% | [5] 28.5% and 13.4% | [6] 44.6% and 14.8%

CC1(c2cccs2)NC(=O)NC1=O (stereo unspecified)
inactive: [1] 19.6% and 3.7% | [2] -6.2% and 9.05% | [3] 6.25% and 6.1% | [4] -41% and 2.3% | [5] 0.95% and 8.8% | [6] 7.1% and -3.55%

C/C(=N\O)c1ccccc1
inactive: [1] -11.2% and 18.9% | [2] -20.4% and -5.5% | [3] -3.5% and 13% | [4] 2.8% and -13.4% | [5] 8.3% and -2.6% | [6] -19.9% and 14.5%
